Results filed as inconclusive are left out. A number with no mark means an inactive call. Activity calls are given as the source filed them. Calls follow the shape of the dose curve; as a rule, active = well fitted inhibition curve with a large enough effect; inconclusive = small, poorly fitted or top-dose-only effect; inactive = flat fitted curve, though single readings scatter. Where a SMILES comes first, the peptide text is derived from it. Non-standard residues stand in square brackets, D forms with d. Residues, ends and D or L forms follow the SMILES beside them. Bridges are numbered along the chain shown (N, C = ends). [ ]: non-standard residue; d: D form. The star is where a group is joined. Dab(CH2SO3H) = N[C@@H](CCNCS(=O)(=O)O)C(=O)O; X3 = CC[C@@H](C)CCCCC(=O)*; Orn = NCCC[C@H](N)C(=O)O; Dab = NCC[C@H](N)C(=O)O

The record followed here is PubChem BioAssay (NCATS).
% is scaled to controls: 0 for no effect and ±100 for the full control effect.

The assay in a line: P-glycoprotein substrates identified in KB-8-5-11 adenocarcinoma cell line, qHTS therapeutic library screen (AID 1346987). Also: nearly all actives have a fitted effect of over 65% in size. Particulars: KB-8-5-11 (P-gp overexpressing) viability, CellTiter-Glo, 72 h; series mostly up to 44.5 µM; activity change, negative = cytotoxicity: at the top concentration. The gist of the method: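 KB-8-5-11, a colchicine-selected P-gp-overexpressing KB-3-1 subline, was grown without colchicine for the assay. Cells were seeded at 500 cells/well, dosed in concentration-response and incubated 72 h at 37 degree C, 5% CO2. Viability was read by CellTiter-Glo luminescence.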
(In general: In qHTS, concentration-response curves come from the screen itself.)
Turning to `CC[C@@H](C)CCCCC(=O)N[C@@H](CCNCS(=O)(=O)O)C(=O)N[C@H](C(=O)N[C@@H](CCNCS(=O)(=O)O)C(=O)N[C@H]1CCNC(=O)[C@H]([C@@H](C)O)NC(=O)[C@H](CCNCS(=O)(=O)O)NC(=O)[C@H](CCNCS(=O)(=O)O)NC(=O)[C@H](CC(C)C)NC(=O)[C@@H](CC(C)C)NC(=O)[C@H](CCNCS(=O)(=O)O)NC1=O)[C@@H](C)O` (X3-[Dab(CH2SO3H)]T[Dab(CH2SO3H)][Dab][Dab(CH2SO3H)][dL]L[Dab(CH2SO3H)][Dab(CH2SO3H)]T; lactam 4-C), the “activity change, negative = cytotoxicity” value is 0.693%.

`Cc1cc(C)c(S(=O)(=O)N(Cc2ccc(-c3cccc(S(C)(=O)=O)c3)cc2)Cc2ccc(C(F)(F)F)o2)c(C)c1`: the “activity change, negative = cytotoxicity” value was -11.5%.

Regarding `CC(C)C[C@@H]1NC(=O)[C@H](CCCN)NC(=O)[C@H](C(C)C)NC(=O)[C@@H]2CCCN2C(=O)[C@@H](Cc2ccccc2)NC(=O)[C@H](CC(C)C)NC(=O)[C@H](CCCN)NC(=O)[C@H](C(C)C)NC(=O)[C@@H]2CCCN2C(=O)[C@@H](Cc2ccccc2)NC1=O` (cyclo(V[Orn]L[dF]PV[Orn]L[dF]P)), the “activity change, negative = cytotoxicity” value is -1.51%. With `NC1CCC(N[C@@H]2C[C@H]2c2ccccc2)CC1` (some centres not stated), the compound was called inactive. As to `CC(C)NC[C@H](O)COc1ccc(CCOCC2CC2)cc1`, the “activity change, negative = cytotoxicity” value was 6.59%. Still for that read-out and setting: the result for `CC1(C)O[C@@H]2C[C@H]3[C@@H]4CCC5=CC(=O)C=C[C@]5(C)[C@H]4[C@@H](O)C[C@]3(C)[C@]2(C(=O)CO)O1` reads -2.59%. As for `CCCCNC(=O)[C@@H]1Cc2ccccc2N1C(=O)[C@@H](N)CC`, the compound was called inactive.
